Reference: PubChem BioAssay (EPA / NIEHS)
Records with an inconclusive call do not appear. Active and inactive are the calls of the source. Rule for the calls, unless noted: active = hit-call score of the fitted dose curve at least 0.9, where 1 is the maximum; inconclusive = response in the unintended direction; inactive = score below 0.9.

Tests used:
[1] = TOX21_p53_BLA_p2_viability: Viability Assessment in the Tox21 HCT-116 p53 Agonism Beta-lactamase Assay, Phase 2 (AID 2283591);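 note: compound exposure lasted 16 h at 37 °C; actives lower the ATP signal meaning cytotoxicity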
Outline: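 HCT116 p53-bla cells, 4000/well, dosed after 5 h plating (217-fold dilution of DMSO stocks) and incubated 16 h at 37C. Viability taken as cellular ATP by CellTiter-Glo luminescence after 30 min RT; signal loss marks cytotoxicity.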

[2] = TOX21_p53_BLA_p3_viability: Viability Assessment in the Tox21 HCT-116 p53 Agonism Beta-lactamase Assay, Phase 3 (AID 2283593);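 note: cells exposed to compound for 16 h before reading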
Outline: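 HCT116 cells, 4000/well, dosed 5 h after plating by pin transfer (217-fold dilution from DMSO stock) and incubated 16 h at 37C, 5% CO2. Viability read as ATP luminescence with CellTiter-Glo after 30 min at room temperature.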

[3] = molecular target: Cellular tumor antigen p53 (Homo sapiens) (UniProt P04637); test: TOX21_p53_BLA_p3_ratio: Tox21 HCT-116 p53 Agonism Beta-lactamase Assay, Ratio, Phase 3 (AID 2283596)
Outline: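 Cells were seeded at 4000/well, rested 5 h at 37C, then dosed with DMSO compound solutions (217-fold dilution) for 16 h. CCF4-AM substrate was loaded for 2 h at room temperature, and the 460/530 nm emission ratio was fitted for gain of signal versus DMSO.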

[4] = TOX21_p53_BLA_p4_viability: Viability Assessment in the Tox21 HCT-116 p53 Agonism Beta-lactamase Assay, Phase 4 (AID 2283597);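 note: hits lower the luminescence signal meaning cytotoxicity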
Outline: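 Viability is taken as cellular ATP: after 16 h compound exposure of HCT116 cells and a 2 h room-temperature CCF4-AM substrate step, CellTiter-Glo reagent is added and luminescence is measured 30 min later.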

[5] = molecular target: Cellular tumor antigen p53 (Homo sapiens) (UniProt P04637); test: TOX21_p53_BLA_p5_ratio: Tox21 HCT-116 p53 Agonism Beta-lactamase Assay, Ratio, Phase 5 (AID 2283599)
Outline: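 HCT-116 p53-bla cells (4000/well) plated 5 h, dosed with compound (217-fold DMSO dilution) for 16 h at 37 C; CCF4-AM substrate 2 h at room temperature. Activity is the 460/530 nm emission ratio (405 nm excitation), fitted in gain-of-signal direction versus DMSO.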

[6] = TOX21_p53_BLA_p5_viability: Viability Assessment in the Tox21 HCT-116 p53 Agonism Beta-lactamase Assay, Phase 5 (AID 2283600)
Outline: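 Viability is taken from cellular ATP content, measured by luciferase luminescence in the same wells after the beta-lactamase ratio read. Cells are seeded at 4000 per well and exposed to DMSO-dissolved compounds, diluted 217-fold, for 16 h.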

[7] = molecular target: Cellular tumor antigen p53 (Homo sapiens) (UniProt P04637); test: TOX21_p53_BLA_p4_ratio: Tox21 HCT-116 p53 Agonism Beta-lactamase Assay, Ratio, Phase 4 (AID 2283601)
Outline: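 HCT-116 p53 beta-lactamase reporter cells (4000/well) preincubated 5 h, then compound (217-fold dilution of DMSO stock) for 16 h at 37C. CCF4-AM substrate added 2 h at room temperature; 460/530 nm emission ratio fitted upward versus DMSO.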

[8] = CCTE_Shafer_MEA_dev_firing_rate_mean: CCTE's Neural Network Formation Assay for Mean Firing Rate, Shafer Lab (AID 2284031; active = hit-call score of the fitted dose curve at least 0.9, where 1 is the maximum; inactive = score below 0.9)
Outline: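 Extracellular spike frequency, AUC over DIV 5–12 recordings, in rat cortical neuron MEA cultures dosed from plating; loss direction vs DMSO.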

[9] = CCTE_Shafer_MEA_dev_per_burst_spike_percent: CCTE's Neural Network Formation Assay for Percent of Spikes in a Burst, Shafer Lab (AID 2284032; active = hit-call score of the fitted dose curve at least 0.9, where 1 is the maximum; inactive = score below 0.9)
Outline: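 Value is trapezoidal AUC over recordings on days 5, 7, 9 and 12 of the well-mean fraction of spikes falling in single-electrode bursts; rat cortical cultures exposed continuously from plating, treatment renewed DIV 5 and 9, fitted downward against DMSO.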

[10] = CCTE_Shafer_MEA_dev_active_electrodes_number: CCTE's Neural Network Formation Assay for Number of Active Electrodes, Shafer Lab (AID 2284040)
Outline: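 Developing rat cortical networks on MEAs, exposed DIV 0–12. Value is the AUC of active-electrode counts (≥5 spikes/min) from days 5, 7, 9, 12, relative to DMSO.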

[11] = CCTE_Shafer_MEA_dev_burst_rate: CCTE's Neural Network Formation Assay for Burst Rate, Shafer Lab (AID 2284042; active = hit-call score of the fitted dose curve at least 0.9, where 1 is the maximum; inactive = score below 0.9)
Outline: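 Primary rat cortical neurons on PEI-coated 48-well MEA plates (laminin added with cells at plating) (16 electrodes/well), exposed from plating to day 12, dosing renewed at DIV 5 and 9. Burst rate averaged over active electrodes, recorded DIV 5, 7, 9, 12, summarized as AUC; loss versus DMSO.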

[12] = CCTE_Shafer_MEA_dev_bursting_electrodes_number: CCTE's Neural Network Formation Assay for Number of Bursting Electrodes, Shafer Lab (AID 2284043)
Outline: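 Rat cortical primary neurons, 48-well MEA, 16 electrodes/well; dosing DIV 0–12, re-dosed with full media change DIV 5, 9. Recordings DIV 5/7/9/12, AxIS adaptive spike detector; bursting electrode = ≥1 burst/2 min. AUC across days; loss of signal vs DMSO.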

[13] = CCTE_Shafer_MEA_dev_per_burst_interspike_interval: CCTE's Neural Network Formation Assay for Burst Interspike Interval, Shafer Lab (AID 2284044; active = hit-call score of the fitted dose curve at least 0.9, where 1 is the maximum; inactive = score below 0.9)
Outline: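 Developmental network-formation MEA in primary rat cortical cultures with exposure spanning days 0–12. Within-burst ISI is averaged per well and integrated across recording days by area under the curve, with DMSO as negative control baseline.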

[14] = CCTE_Shafer_MEA_dev_burst_duration_mean: CCTE's Neural Network Formation Assay for Mean Burst Duration, Shafer Lab (AID 2284045; active = hit-call score of the fitted dose curve at least 0.9, where 1 is the maximum; inactive = score below 0.9)
Outline: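 Rat cortical cultures, 1.5 x 10^5 cells/well with laminin drop; continuous dosing days 0–12, media plus treatment refreshed DIV 5, 9. AxIS adaptive spike detection; mean single-electrode burst duration, AUC over four recordings, negative direction vs DMSO.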

[15] = CCTE_Shafer_MEA_dev_interburst_interval_mean: CCTE's Neural Network Formation Assay for Mean Interburst Interval, Shafer Lab (AID 2284046; active = hit-call score of the fitted dose curve at least 0.9, where 1 is the maximum; inactive = score below 0.9;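 note: well-mean interburst interval of bursting electrodes as AUC over four recording days; curve fitted for decrease in interburst interval relative to DMSO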)
Outline: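 Recordings on days 5, 7, 9 and 12 give well-mean interburst interval across actively bursting electrodes, summarized as area under the curve. Cultures: rat cortical neurons, continuous exposure from day 0, compound renewed at feeds; decrease analyzed versus DMSO.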

[16] = CCTE_Shafer_MEA_dev_inter_network_spike_interval_mean: CCTE's Neural Network Formation Assay for Mean Inter-network Spike Interval, Shafer Lab (AID 2284047; active = hit-call score of the fitted dose curve at least 0.9, where 1 is the maximum; inactive = score below 0.9)
Outline: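 Primary rat cortical neurons on 16-electrode MEA wells, exposed from plating day 0 through DIV 12, compound renewed at DIV 5 and 9 media changes. Mean interval between network-spike peaks recorded DIV 5, 7, 9, 12; collapsed as trapezoidal AUC, fitted downward versus DMSO.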

[17] = CCTE_Shafer_MEA_dev_network_spike_number: CCTE's Neural Network Formation Assay for Number of Network Spikes, Shafer Lab (AID 2284048; active = hit-call score of the fitted dose curve at least 0.9, where 1 is the maximum; inactive = score below 0.9;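 note: synchronized bursts across electrodes counted on days 5 7 9 12 and integrated as AUC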)
Outline: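 Rat cortical primary cultures on 48-well MEA (16 electrodes/well); continuous exposure DIV 0–12, full medium and treatment exchange DIV 5, 9. Readout: network spike count, AxIS adaptive detection, recordings DIV 5/7/9/12 collapsed to AUC; loss-of-signal fit, DMSO baseline.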

[18] = CCTE_Shafer_MEA_dev_spike_duration_mean: CCTE's Neural Network Formation Assay for Mean Spike Duration, Shafer Lab (AID 2284051; active = hit-call score of the fitted dose curve at least 0.9, where 1 is the maximum; inactive = score below 0.9;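 note: mean network spike duration pooled as area under curve over DIV 5 to 12 recordings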)
Outline: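 Primary rat cortical neurons on 16-electrode MEA wells (PEI-coated, laminin in plating drop), exposed from plating through DIV 12 with compound renewed at DIV 5 and 9. Mean network-spike duration recorded DIV 5, 7, 9, 12; trapezoidal AUC across days, DMSO baseline.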

[19] = CCTE_Shafer_MEA_dev_network_spike_duration_std: CCTE's Neural Network Formation Assay for Standard Deviation of Network Spike Duration, Shafer Lab (AID 2284052; active = hit-call score of the fitted dose curve at least 0.9, where 1 is the maximum; inactive = score below 0.9;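 note: area under curve of spike duration SD across recording days 5 to 12; hits are decreases in network spike duration SD versus DMSO vehicle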)
Outline: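 Primary rat cortical neurons on PEI-coated 16-electrode MEA wells, exposed from plating day 0 through day 12 with compound renewed at DIV 5 and 9. Network spike duration SD recorded on days 5, 7, 9, 12, collapsed as trapezoidal AUC; loss-of-signal fit versus DMSO.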

[20] = CCTE_Shafer_MEA_dev_per_network_spike_spike_number_mean: CCTE's Neural Network Formation Assay for Mean Number of Spikes in a Network Spike, Shafer Lab (AID 2284053; active = hit-call score of the fitted dose curve at least 0.9, where 1 is the maximum; inactive = score below 0.9)
Outline: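 Primary rat cortical neurons on 48-well, 16-electrode MEA plates were exposed from plating to DIV 12, with dosing renewed on DIV 5 and 9. Spikes per network spike (0.05 s peak window) were recorded on DIV 5, 7, 9 and 12 and collapsed as trapezoidal AUC versus DMSO.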

[21] = CCTE_Shafer_MEA_dev_per_network_spike_spike_percent: CCTE's Neural Network Formation Assay for Percent of Spikes in a Network Spike, Shafer Lab (AID 2284054; active = hit-call score of the fitted dose curve at least 0.9, where 1 is the maximum; inactive = score below 0.9)
Outline: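 Read-out: percent of spikes falling in a 0.05 s window at network-spike peak, from spontaneous MEA recordings on days 5, 7, 9 and 12; trapezoidal AUC; loss of signal versus DMSO. Rat cortical cultures, compound present throughout.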

[22] = CCTE_Shafer_MEA_dev_LDH: CCTE's Lactate Dehydrogenase Assay for Cytotoxicity in the Neural Network Formation Assay, Shafer Lab (AID 2284068);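 note: exposure for twelve days from plating with re-dosing on DIV 5 and 9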
Outline: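 Primary rat cortical neurons were plated on PEI/laminin MEA plates and exposed from day 0 for twelve days, with compound renewed at DIV 5 and 9. Cytotoxicity was determined by spectrophotometric LDH assay relative to DMSO.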

[23] = CCTE_Shafer_MEA_dev_mutual_information_norm: CCTE's Neural Network Formation Assay for Mutual Information Normalization, Shafer Lab (AID 2284091; active = hit-call score of the fitted dose curve at least 0.9, where 1 is the maximum; inactive = score below 0.9)
Outline: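 Neurons from rat cortex were seeded at 1.5 x 10^5 cells/well onto PEI-coated MEAs in a laminin drop, then exposed to compound from day 0 for twelve days. Network recordings on four days gave mutual information, summarised by AUC relative to DMSO.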

[24] = CCTE_Shafer_MEA_dev_correlation_coefficient_mean: CCTE's Neural Network Formation Assay for Mean Correlation Coefficient, Shafer Lab (AID 2284093; active = hit-call score of the fitted dose curve at least 0.9, where 1 is the maximum; inactive = score below 0.9)
Outline: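 Spontaneous activity recorded on days 5, 7, 9 and 12 post-plating; pairwise spike correlations are averaged across active electrodes and collapsed to an area-under-curve. Rat cortical cultures are dosed from plating through 12 days, with compound renewed at media changes.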

[25] = CCTE_Mundy_HCI_Cortical_Synap_Neur_Matur_NeuriteSpotCountPerNeuriteLength: CCTE's Synaptogenesis and Neurite Maturation Assay in rat cortical cells for Neurite Spot Count per Neurite Length, Mundy Lab (AID 2284210; active = hit-call score of the fitted dose curve at least 0.9, where 1 is the maximum; inactive = score below 0.9)
Outline: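 Read-out: synaptophysin puncta counted along MAP2-stained neurites, normalised to neurite length, by automated high-content imaging. Rat cortical cells; AraC DIV 5; chemical dosing DIV 7; termination DIV 12. DMSO baseline.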

[26] = CCTE_Mundy_HCI_Cortical_NOG_NeuriteLength: CCTE's Neurite Outgrowth Assay in rat cortical cells for Neurite Length, Mundy Lab (AID 2284213; active = hit-call score of the fitted dose curve at least 0.9, where 1 is the maximum; inactive = score below 0.9)
Outline: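 First, rat primary cortical cells were plated and, 2 h later, given test chemical as a 1/10 dilution. Finally, βIII-tubulin immunostaining enabled automated imaging of neurite length.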

[27] = CCTE_Mundy_HCI_Cortical_Synap_Neur_Matur_NeuriteLength: CCTE's Synaptogenesis and Neurite Maturation Assay in rat cortical cells for Neurite Length, Mundy Lab (AID 2284214; active = hit-call score of the fitted dose curve at least 0.9, where 1 is the maximum; inactive = score below 0.9)
Outline: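 DMSO-normalised neurite length, from high-content imaging of anti-MAP2-stained rat cortical cells fixed at DIV 12. Glia were suppressed with AraC (DIV 5) before chemical exposure from DIV 7.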

[28] = CCTE_Mundy_HCI_Cortical_Synap_Neur_Matur_NeuriteSpotCountPerNeuron: CCTE's Synaptogenesis and Neurite Maturation Assay in rat cortical cells for Neurite Spot Count per Neuron Count, Mundy Lab (AID 2284215; active = hit-call score of the fitted dose curve at least 0.9, where 1 is the maximum; inactive = score below 0.9)
Outline: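 Synapse density is scored as synaptophysin spots along neurites per neuron in fixed rat cortical neurons, measured at DIV 12 after chemical dosing at DIV 7. DMSO is the negative control and activity baseline.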

[29] = CCTE_Mundy_HCI_Cortical_Synap_Neur_Matur_SynapseCount: CCTE's Synaptogenesis and Neurite Maturation Assay in rat cortical cells for Synapse Count, Mundy Lab (AID 2284218; active = hit-call score of the fitted dose curve at least 0.9, where 1 is the maximum; inactive = score below 0.9)
Outline: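 Endpoint: synapses/neuron by HCI (synaptophysin puncta on MAP2-labelled neurites, Hoechst nuclei). Rat primary cortical cells, AraC DIV 5, dosed DIV 7, fixed DIV 12; DMSO negative control.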

[30] = CCTE_Mundy_HCI_hN2_NOG_NeuriteLength: CCTE's Neurite Outgrowth Assay in human hN2 cells for Neurite Length, Mundy Lab (AID 2284220)
Outline: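 Read-out is neurite length from high-content imaging of βIII-tubulin/Alexa Fluor-488-labelled neurons, referenced to DMSO controls.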

[31] = CCTE_Mundy_HCI_hN2_NOG_NeuronCount: CCTE's Neurite Outgrowth Assay in human hN2 cells for Neuron Count, Mundy Lab (AID 2284221)
Outline: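 Read-out is the number of betaIII-tubulin-positive neurons imaged by automated high-content analysis, with DMSO as negative control.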

[32] = CCTE_Mundy_HCI_Cortical_Synap_Neur_Matur_CellBodySpotCount: CCTE's Synaptogenesis and Neurite Maturation Assay in rat cortical cells for Cell Body Spot Count, Mundy Lab (AID 2284223; active = hit-call score of the fitted dose curve at least 0.9, where 1 is the maximum; inactive = score below 0.9)
Outline: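 Synapse number at neuronal cell bodies was quantified as synaptophysin puncta per neuron in rat cortical cultures exposed from DIV 7 to DIV 12. Values were normalised to DMSO.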

[33] = CCTE_Mundy_HCI_Cortical_NOG_NeuronCount: CCTE's Neurite Outgrowth Assay in rat cortical cells for Neuron Count, Mundy Lab (AID 2284236);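 note: neurons counted by imaging betaIII-tubulin and Hoechst stained cortical cells; cells exposed to compound for about 48 hours before fixation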
Outline: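 Read-out: neuron number by high-content imaging of betaIII-tubulin (Alexa Fluor-488) and Hoechst-labelled rat primary cortical cells.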

[34] = CCTE_Mundy_HCI_hNP1_Casp3_7: CCTE's Caspase-Glo 3/7 Assay in human neuroprogenitor cells for Apoptosis, Mundy Lab (AID 2284240; active = hit-call score of the fitted dose curve at least 0.9, where 1 is the maximum; inactive = score below 0.9)
Outline: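 Luminescent caspase-3/7 readout, 26.5 h post-dose, in human neural progenitor cells from WA09 embryonic stem cells. Cells grew 40–44 h at 37 °C, 5% CO2 before chemical addition. Activity analysed as signal increase over DMSO baseline.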

[35] = CCTE_Mundy_HCI_Cortical_Synap_Neur_Matur_NeuronCount: CCTE's Synaptogenesis and Neurite Maturation Assay in rat cortical cells for Neuron Count, Mundy Lab (AID 2284242)
Outline: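 Measured at DIV 12: fluorescently labelled neurons (Hoechst nuclei, MAP2) in rat primary cortical cultures, counted by high-content imaging. AraC suppressed glia from DIV 5; DMSO served as negative control.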

Measured: AC50

Sequence of Cellular tumor antigen p53 (Homo sapiens) (P04637 whole entry, looked up): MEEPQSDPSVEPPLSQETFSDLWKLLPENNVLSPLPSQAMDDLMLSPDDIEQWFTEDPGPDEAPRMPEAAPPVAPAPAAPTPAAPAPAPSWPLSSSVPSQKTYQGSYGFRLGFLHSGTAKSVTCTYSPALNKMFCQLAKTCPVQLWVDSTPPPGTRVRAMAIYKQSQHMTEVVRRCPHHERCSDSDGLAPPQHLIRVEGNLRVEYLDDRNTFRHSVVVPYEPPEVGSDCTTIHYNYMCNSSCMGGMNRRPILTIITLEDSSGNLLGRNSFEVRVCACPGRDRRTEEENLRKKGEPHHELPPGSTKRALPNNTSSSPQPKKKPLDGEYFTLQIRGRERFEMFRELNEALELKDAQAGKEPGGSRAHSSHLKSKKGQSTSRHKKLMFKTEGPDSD

CCC1(c2ccccc2)C(=O)NC(=O)N(C(=O)c2ccccc2)C1=O (stereo unspecified)
inactive: [1] | [2] | [3] | [4] | [5] | [6] | [7]

O=C1NCN(c2ccccc2)C12CCN(CC1COc3ccccc3O1)CC2 (stereo unspecified)
inactive: [1] | [2] | [6] | [7]

CC(=O)CCC(C)=O
inactive: [1] | [2] | [4] | [5]

C=C1CC[C@@]2(O)[C@H]3Cc4ccc(O)c5c4[C@@]2(CCN3CC2CC2)[C@H]1O5
inactive: [1] | [2] | [3] | [7]

CN[C@]1(c2ccccc2Cl)CCCCC1=O
active: [22] 9.27 µM
not listed: [3] | [6] | [7]
inactive: all other assays above
